BaF3 tox = parental Ba/F3 cell viability inhibition, counter-screen for JAK2V617F inhibitor project, murine pro-B, CellTiter-Glo luminescence; 1.1% of 220,000 active; inhibition, % at 5.6 µM; AID 1486, 2009; CellTiter-Glo ATP luminescence;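 active means inhibition above a per-campaign cutoff, the mean inhibition of all tested compounds plus 3 SD, cut at about 27% in these data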
APP 5UTR inh = inhibitors of APP translation via 5'UTR reporter, primary screen, APP 5'UTR luciferase, SH-SY5Y cells. SH-SY5Y APP 5'UTR-luciferase reporter, luminescence. 0.82% of 190,000 active. inhibition, % at 2 µM;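 active means inhibition above a set limit, derived from the sample mean plus 3 SD, cut at about 45% in these data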
KLF5 inh = KLF5 expression inhibitors, primary screen, DLD-1 cells, luminescence. DLD-1 KLF5 promoter-luciferase reporter. inhibition, % at 5 µM. 0.23% of 290,000 active;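 active means inhibition above a per-plate limit of that plate's mean compound inhibition plus 3 SD, cut at about 60% in these data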;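 further: higher means less KLF5 promoter-driven luciferase light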
Ba/F3 V617F tox = reduced viability of JAK2V617F-dependent Ba/F3 cells, primary screen, JAK2V617F inhibitor project, cell-based, Ba/F3 EpoR-JAK2V617F, luminescence | ATP luminescence | inhibition, % at 5.6 µM | 1.1% of 220,000 active | AID 1446, 2008;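 active means inhibition above the campaign mean plus 3 SD over all tested compounds, cut at about 24% in these data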;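 further: cytokine-independent growth of Ba/F3 cells driven by EpoR plus mutant JAK2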
IEC-6 cytotox = cytotoxicity in IEC-6 intestinal epithelial cells, primary screen, cytotoxicity control for KLF5 inhibitor project, cell-based, luminescence. IEC-6 cytotoxicity, luminescence viability. inhibition, % at 5 µM. 0.78% of 290,000 active. AID 1825, 2009
IEC-6 cytotox cf = cytotoxic compounds in IEC-6 epithelial cells, confirmation, cytotoxicity control, cell-based, luminescence | 63% of 1,900 active | shares compounds with IEC-6 cytotox | IEC-6 rat intestinal epithelial viability | inhibition, % at 5 µM
Hits are given with their value; – = inactive; · = no result given. This is a sample that favours compounds with a hit; in the whole collection about 1.9% have one here. Unless noted, no stated cut-off is given here; in the data, active means inhibition above about 22%; inactive means the rest.

SMILES | BaF3 tox | APP 5UTR inh | KLF5 inh | Ba/F3 V617F tox | IEC-6 cytotox | IEC-6 cytotox cf
COc1ccccc1NS(=O)(=O)c1ccc(-c2cnc(C3CC3)o2)cc1 | · | · | – | · | 84 | 55
Cc1ccc2c(c1)S/C(=C\c1cccc[n+]1C)N2CCO | · | · | – | · | – | ·
CCOCCCNC(=O)c1cc2c(=O)n(CC)c3ccccc3c2s1 | · | · | – | · | 22 | –
COc1ccc(C(=O)CC(Nc2ccc([N+](=O)[O-])cc2)c2ccc(Cl)cc2)cc1 (stereo not given) | – | – | – | – | – | ·
c1ccc(CN2CCN(CCOCCOc3ccc4c(c3)CCC4)CC2)cc1 | – | – | – | – | – | ·
CC1=C(C(=O)Nc2ccc(C(=O)NCCCN3CCCCC3)cc2)SCCO1 | · | · | – | · | – | ·
COc1cc(C(=O)NCC(=O)N2CCN(S(=O)(=O)c3cc(C)ccc3C)CC2)cc(OC)c1OC | · | · | – | · | 30 | –
CCOc1cc(NC(=O)c2cccs2)c(OCC)cc1NC(=O)CCC(=O)NCc1ccccn1 | 64 | · | – | 81 | 57 | –
CS(=O)(=O)N1CCN(c2ccccc2NC(=O)CSc2ccc(Cl)cc2)CC1 | – | – | – | – | – | ·
CCN1/C(=C\c2ccc3cc(C)ccc3[n+]2CC)Sc2cc(C)c(C)cc21 | 71 | – | – | 100 | 37 | 28
CCCCOc1ccc(C(=O)C(CN2CCOCC2)c2ccccc2)cc1 (stereo not given) | – | – | – | – | – | ·
O=S(=O)(Nc1ccc(F)cc1Cl)c1ccc(-c2cnc(C3CC3)o2)cc1 | · | · | – | · | 82 | 52
CCN1/C(=C/c2ccc3cccc(C)c3[n+]2CC)Sc2ccccc21 | 89 | – | – | 98 | 32 | 36
COc1ccc(NS(=O)(=O)c2ccc(-c3cnc(C4CC4)o3)cc2)cc1OC | · | · | – | · | 50 | 39
CC(OC(=O)CCc1nc2ccccc2c(=O)[nH]1)C(=O)c1ccc(C(C)(C)C)cc1 (stereo not given) | – | – | – | – | – | ·
COc1ccccc1CNS(=O)(=O)c1ccc(-c2cnc(C3CC3)o2)cc1 | · | · | – | · | 69 | 54
CCN(CC)CCCNC(=O)c1cc2c(=O)n(CC)c3ccccc3c2s1 | · | · | – | · | 26 | –
CN(CCOC(=O)c1ccco1)Cc1ccccc1 | – | – | – | – | 41 | –
CCOc1ccc(Br)cc1C1=NN(C(C)=O)C(c2ccc([N+](=O)[O-])s2)O1 (stereo not given) | · | · | – | · | – | ·
O=C(CSCc1ccc(Br)cc1)Nc1ccccc1C(=O)N1CCOCC1 | · | · | – | · | – | ·
CC(=O)c1ccc(N2CCN(c3ccc(C(F)(F)F)cn3)CC2)cc1 | – | – | – | – | – | ·
CN(Cc1ccccc1)C(=O)[C@@H]1CCCN1S(=O)(=O)c1ccc(Cl)cc1 | · | · | – | · | – | ·
COC(=O)c1ccc(COc2cccc3c2OC(C)(C)C3)cc1 | · | · | – | · | – | ·
Cc1cccnc1NC(=O)C1CCC1 | · | · | – | · | – | ·
O=C(O)Cn1ccc2cc(S(=O)(=O)N3CCCCCC3)ccc21 | · | · | – | · | – | ·
SMILES | BaF3 tox | APP 5UTR inh | KLF5 inh | Ba/F3 V617F tox | IEC-6 cytotox | IEC-6 cytotox cf
CC(C)CCSc1nc2ccccc2[nH]1 | – | – | – | – | – | ·
COc1ccc(-c2c(C#N)c(N)nc3c2CCc2ccccc2-3)cc1OC | – | – | – | – | 34 | 24
Cc1ccc2c(c1)nnn2C1CCN(S(=O)(=O)c2ccc(C(=O)O)cc2)CC1 | – | – | – | – | – | ·
COc1cc(C2C(C#N)=C(N)Oc3cc(O)ccc32)cc2c1OCO2 (stereo not given) | – | – | – | – | – | ·
Cc1cccc(N(C)S(=O)(=O)c2ccc(-c3cnc(C4CC4)o3)cc2)c1 | · | · | – | · | 91 | 65
O=C(Oc1ccc2ccc(=O)oc2c1)c1ccco1 | · | · | – | · | – | ·
O=C(Nc1ccc2oc(-c3cccnc3)nc2c1)c1ccc(Br)o1 | – | – | – | – | – | ·
CN(/N=C/c1ccc(N(C)C)cc1)C1=NS(=O)(=O)c2ccccc21 | · | · | – | · | 38 | –
COc1ccc(NC(=O)Nc2ccc([N+](=O)[O-])cc2)cn1 | · | · | – | · | – | ·
CCN1/C(=C/c2ccc3cc(C)cc(C)c3[n+]2CC)Sc2cc(C)ccc21 | 86 | 61 | – | 101 | 43 | 37
COc1ccc(N(C)C2=NS(=O)(=O)c3ccccc32)cc1 | 61 | · | – | 50 | 55 | 30
COc1cccc2c1nc(C)c1cc(C)oc12 | – | – | – | – | – | ·
O=C1Nc2cc3c(cc2C1=O)sc1ccccc13 | – | · | – | – | – | ·
Cc1ccc(NS(=O)(=O)c2ccc(-c3cnc(C4CC4)o3)cc2)c(C)c1 | · | · | – | · | 78 | 55
CN(Cc1cnccn1)Cc1ccccc1OCC(O)CN1CCc2ccccc2C1 (stereo not given) | – | – | – | – | – | ·
O=C(Nc1cc(Cl)ccc1-n1cncn1)c1cc(S(=O)(=O)N2CCOCC2)ccc1F | · | · | – | · | 26 | –
CCOc1ccc(OCCn2c(=S)[nH]c3c(N)ncnc32)cc1 | – | – | – | – | – | ·
O=Nc1c(-c2c(O)[nH]c3cc(Br)ccc23)[nH]c2ccccc12 | · | · | – | · | 23 | –
CCCN1CCN(C(=O)C(NC(=O)c2ccco2)C(C)C)CC1 (stereo not given) | · | · | – | · | – | ·
COc1ccc(C)cc1NC(=O)CN1C(=O)COc2ccc(S(=O)(=O)N3CCCCC3)cc21 | · | · | – | · | – | ·

Assay outcomes as filed in PubChem.
